According to PubChem BioAssay (Tox21):
Results filed as inconclusive are left out. A call without a number means that no potency is given here. Activity calls are given as the source filed them. Unless noted, calls come from the whole dose curve; as a rule, active = well fitted curve in the direction sought with a large enough effect in the repeat runs; inconclusive = weak or mixed curves; inactive = no such curve, though single readings can be large; an effect the other way counts as inactive or inconclusive.

Assays:
[1] = qHTS assay to identify small molecule agonists of the estrogen receptor alpha (ER-alpha) signaling pathway in the presence of an antagonist - cell viability counter screen (AID 1259386);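 note: series mostly up to about 92 µM; cells exposed to compounds for 22 h at 37 °C before the viability read; nearly all actives have a fitted effect of over 30% in size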
Summary of the method: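 Cell viability in VM7Luc4E2 cells (endogenous full-length ER-alpha) measured by CellTiter-Fluor fluorescence in the same wells as the luciferase screen. Cells pre-cultured 5 days in charcoal-stripped serum, then treated 22 h with compounds at 15 concentrations plus 10.0nM ICI-182,780.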

[2] = target: Progesterone receptor (Homo sapiens) (UniProt P06401); assay: qHTS assay to identify small molecule agonists of the progesterone receptor (PR) signaling pathway (AID 1346784; calls by dose curve; note: nearly all actives have a fitted effect of over 30% in size)
Chain of Progesterone receptor (Homo sapiens) (P06401 whole entry, looked up): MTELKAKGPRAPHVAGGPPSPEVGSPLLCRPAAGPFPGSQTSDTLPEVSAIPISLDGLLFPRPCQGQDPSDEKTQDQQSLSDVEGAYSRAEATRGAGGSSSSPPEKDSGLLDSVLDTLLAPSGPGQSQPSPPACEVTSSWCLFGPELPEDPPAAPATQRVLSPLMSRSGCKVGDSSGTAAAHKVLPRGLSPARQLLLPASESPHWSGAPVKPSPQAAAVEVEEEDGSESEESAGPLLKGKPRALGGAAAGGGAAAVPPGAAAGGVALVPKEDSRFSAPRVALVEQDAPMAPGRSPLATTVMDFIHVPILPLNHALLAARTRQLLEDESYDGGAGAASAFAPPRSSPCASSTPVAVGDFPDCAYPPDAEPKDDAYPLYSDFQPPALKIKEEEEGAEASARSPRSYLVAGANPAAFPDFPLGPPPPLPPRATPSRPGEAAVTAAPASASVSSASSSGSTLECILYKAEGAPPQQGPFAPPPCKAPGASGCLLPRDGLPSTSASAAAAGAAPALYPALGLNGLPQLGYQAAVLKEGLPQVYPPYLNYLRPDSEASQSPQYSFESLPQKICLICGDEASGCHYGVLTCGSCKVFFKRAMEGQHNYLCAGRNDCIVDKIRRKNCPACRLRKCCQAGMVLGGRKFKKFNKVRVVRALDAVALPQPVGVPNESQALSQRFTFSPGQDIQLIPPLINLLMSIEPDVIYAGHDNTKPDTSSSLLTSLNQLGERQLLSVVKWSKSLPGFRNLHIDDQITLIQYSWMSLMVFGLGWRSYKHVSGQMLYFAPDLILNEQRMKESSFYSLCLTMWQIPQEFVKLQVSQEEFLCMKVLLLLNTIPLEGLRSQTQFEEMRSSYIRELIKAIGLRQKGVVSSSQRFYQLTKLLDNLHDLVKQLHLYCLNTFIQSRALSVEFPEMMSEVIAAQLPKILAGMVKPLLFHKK
Summary of the method: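 Beta-lactamase reporter read-out: after 16 hr compound treatment at 37C and a further 2 hr at room temperature with LiveBLAzer B/G FRET substrate, fluorescence was measured in PR-UAS-bla HEK 293T cells grown in 2% charcoal-stripped serum.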

[3] = target: Progesterone receptor (Homo sapiens) (UniProt P06401); assay: qHTS assay to identify small molecule antagonists of the progesterone receptor (PR) signaling pathway (AID 1346795; active = well fitted inhibition curve with a large enough effect in the signal ratio in the repeat runs, not every such curve was filed as active; the % refers to the signal ratio)
Summary of the method: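 Read-out is fluorescence from the LiveBLAzer B/G FRET substrate, cleaved by a UAS-controlled beta-lactamase in PR-UAS-bla HEK293T cells after 16 hr exposure to compound plus 1 nM promegestone (final), followed by 2 hr at room temperature.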

[4] = qHTS assay to identify small molecule antagonists of the TGF-beta/Smad signaling pathway - cell viability counter screen (AID 1346824); note: nearly all actives have a fitted effect of over 50% in size
Summary of the method: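 Cytotoxicity counter-screen run in the same wells as the beta-lactamase Smad reporter read: CellTiter-Glo luminescence after 30 min at room temperature. HEK 293T SBE-bla cells had 5 hr compound exposure at 37 C with TGF-beta1 (0.25 ng/mL stock).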

[5] = qHTS assay to identify small molecule agonists of the TGF-beta/Smad signaling pathway - cell viability counter screen (AID 1346829); note: top concentration of the series differs between compounds; nearly all actives have a fitted effect of over 45% in size
Summary of the method: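 After overnight seating at 37 C and 5% CO2, reporter cells got compounds for 5 hr and FRET substrate for 2 hr; cell viability then came from CellTiter-Glo luminescence.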

[6] = qHTS assay to identify small molecule agonists of the TGF-beta/Smad signaling pathway (AID 1346859; active = well fitted activation curve with a large enough effect in the signal ratio in the repeat runs, not every such curve was filed as active; the % refers to the signal ratio; note: series mostly up to about 77 µM)
Summary of the method: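 SBE-bla HEK 293T, 4,000 cells/well, plated o/n; cpd in DMSO, 5 hr, 37 C/5% CO2; B/G FRET substrate 2 hr RT; ex 405, em 460/530 nm.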

[7] = qHTS assay to identify small molecule antagonists of the progesterone receptor (PR) signaling pathway - cell viability counter screen (AID 1346798); note: nearly all actives have a fitted effect of over 50% in size; note: potency is the fitted concentration of half-maximal effect
Summary of the method: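 HEK293T PR-UAS-bla, 2% charcoal-stripped FBS; 4 hr pre-plate; cpd + R5020, 16 h 37C; LiveBLAzer read first; then CellTiter-Glo 30 min RT, luminescence.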

[8] = qHTS assay to identify small molecule agonists of the progesterone receptor (PR) signaling pathway - cell viability counter screen (AID 1346799; calls by dose curve; note: nearly all actives have a fitted effect of over 45% in size)
Summary of the method: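 Luminescence from CellTiter-Glo, added after the beta-lactamase FRET read in the same wells, gave cytotoxicity in PR-UAS-bla HEK293T cells treated with compounds for 16 hr at 37C.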

[9] = target: Thyrotropin-releasing hormone receptor (Homo sapiens) (UniProt P34981); assay: qHTS assay to identify small molecule antagonists of the thyrotropin-releasing hormone receptor (TRHR) signaling pathway (AID 1346877; active = well fitted inhibition curve with a large enough effect in the repeat runs, not every such curve was filed as active; note: series mostly up to about 51 µM)
Chain of Thyrotropin-releasing hormone receptor (Homo sapiens) (P34981 whole entry, looked up): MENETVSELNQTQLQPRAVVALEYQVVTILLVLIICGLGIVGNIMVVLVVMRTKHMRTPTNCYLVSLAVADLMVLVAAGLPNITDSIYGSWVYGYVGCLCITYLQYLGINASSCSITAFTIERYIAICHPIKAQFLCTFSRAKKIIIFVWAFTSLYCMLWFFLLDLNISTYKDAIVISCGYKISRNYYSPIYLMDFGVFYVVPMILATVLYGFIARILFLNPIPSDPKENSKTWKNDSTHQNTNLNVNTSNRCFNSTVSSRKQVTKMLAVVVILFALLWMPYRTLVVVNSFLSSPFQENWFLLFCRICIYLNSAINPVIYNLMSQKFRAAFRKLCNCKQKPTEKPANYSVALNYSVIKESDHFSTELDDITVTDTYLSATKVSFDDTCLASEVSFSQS
Summary of the method: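 TRHR-expressing HEK293 cells loaded with calcium dye for 2 h at 37 C; compounds pre-incubated 5 min at room temperature before TRH challenge at 1 nM final. Intracellular calcium fluorescence read kinetically for 3 min; 15 concentrations in triplicate.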

[10] = target: Thyrotropin-releasing hormone receptor (Homo sapiens) (UniProt P34981); assay: qHTS assay to identify small molecule agonists of the thyrotropin-releasing hormone receptor (TRHR) signaling pathway (AID 1346891; calls by dose curve; note: series mostly up to about 58 µM)
Summary of the method: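 Intracellular calcium rise, read as fluorescence every second for 3 min, served as the agonist signal in dye-loaded HEK293 cells expressing TRHR; each compound ran at 15 concentrations in triplicate.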

For NC(=S)C(N)=S, which Potency [1] is on record?
Its Potency is “inactive”.

And the Potency [2]?
The Potency was “inactive”.

What about the Potency [3] of the same compound?
Its Potency is “inactive”.

And the Potency [4]?
The Potency was “inactive”.

What about the outcome [5] of the same compound?
The outcome was “inactive”.

And the outcome [6]?
Its outcome is “inactive”.

Which Potency [1] does the source give for Cc1cc(C)nc(Nc2ccccc2)n1 here?
Its Potency is “inactive”.

And the Potency [2]?
Its Potency is “inactive”.

And the Potency [7]?
The Potency was “inactive”.

And the Potency [8]?
The Potency was “inactive”.

And the Potency [4]?
The Potency was “inactive”.

And the outcome [5]?
The outcome was “inactive”.

And the outcome [6]?
The outcome was “inactive”.

And the outcome [9]?
The outcome was “inactive”.

What about the outcome [10] of the same compound?
The outcome was “inactive”.

For ClCC(Cl)(Cl)Cl, which Potency [1] is on record?
Its Potency is “inactive”.

And the Potency [2]?
The Potency was “inactive”.

And the Potency [7]?
Its Potency is “inactive”.

What about the Potency [8] of the same compound?
Its Potency is “inactive”.

And the Potency [4]?
Its Potency is “inactive”.

And the outcome [5]?
The outcome was “inactive”.

With [As]#[In] as the compound, how does the Potency [1] read?
The Potency was “inactive”.

What about the Potency [2] of the same compound?
The Potency was “inactive”.

What about the Potency [7] of the same compound?
The Potency was “inactive”.

What about the Potency [8] of the same compound?
Its Potency is “inactive”.

What about the Potency [4] of the same compound?
The Potency was “inactive”.

And the outcome [5]?
The outcome was “inactive”.

And the outcome [6]?
The outcome was “inactive”.

And the outcome [9]?
The outcome was “inactive”.

And the outcome [10]?
The outcome was “inactive”.

With C[C@]12CC[C@H]3[C@@H](CCC4=CC(=O)CC[C@@]43C)[C@@H]1CC[C@@H]2C(=O)O as the compound, how does the Potency [1] read?
Its Potency is “inactive”.

And the Potency [2]?
Its Potency is “inactive”.

And the Potency [7]?
Its Potency is “inactive”.

What about the Potency [8] of the same compound?
Its Potency is “inactive”.

And the Potency [4]?
The Potency was “inactive”.

What about the outcome [5] of the same compound?
The outcome was “inactive”.

Which results are given for CCOC(=O)/C=C(C)/C=C/C[C@@H](C)CCCC(C)C?
Potency [1]: inactive; Potency [2]: inactive; Potency [7]: inactive; Potency [8]: inactive; Potency [4]: inactive; outcome [5]: inactive; outcome [6]: inactive; outcome [9]: inactive; outcome [10]: inactive

For CCCCc1ccc(O)cc1, which Potency [1] is on record?
The Potency was “inactive”.

What about the Potency [2] of the same compound?
Its Potency is “inactive”.

What about the Potency [7] of the same compound?
The Potency was “inactive”.

And the Potency [8]?
The Potency was “inactive”.

And the Potency [4]?
Its Potency is “inactive”.

What about the outcome [5] of the same compound?
Its outcome is “inactive”.

What about the outcome [6] of the same compound?
The outcome was “inactive”.

What about the outcome [9] of the same compound?
Its outcome is “inactive”.

And the outcome [10]?
The outcome was “inactive”.

Which results are given for C#CCN1C(=O)COc2cc(F)c(N3C(=O)C4=C(CCCC4)C3=O)cc21?
Potency [1]: inactive; Potency [2]: inactive; Potency [3]: inactive; Potency [4]: inactive; outcome [5]: inactive; outcome [6]: inactive; outcome [9]: inactive; outcome [10]: inactive

Which results are given for COc1cc(OC)nc(Oc2cccc(Oc3nc(OC)cc(OC)n3)c2C(=O)O)n1?
Potency [1]: inactive; Potency [2]: inactive; Potency [7]: inactive; Potency [4]: inactive; outcome [5]: inactive; outcome [6]: inactive; outcome [9]: inactive; outcome [10]: inactive

For COC(=O)C(c1ccccc1)C1CCCCN1 (stereo unspecified), which Potency [1] is on record?
The Potency was “inactive”.

And the Potency [2]?
Its Potency is “inactive”.

And the Potency [8]?
The Potency was “inactive”.

What about the Potency [4] of the same compound?
The Potency was “inactive”.

What about the outcome [5] of the same compound?
Its outcome is “inactive”.

And the outcome [6]?
The outcome was “inactive”.

What about the outcome [9] of the same compound?
Its outcome is “inactive”.

What about the outcome [10] of the same compound?
The outcome was “inactive”.

Which results are given for CC(C(=O)c1ccccc1)N(C)C (stereo unspecified)?
Potency [1]: inactive; Potency [2]: inactive; Potency [8]: inactive; Potency [4]: inactive; outcome [5]: inactive; outcome [6]: inactive

Which Potency [1] does the source give for CCC(=O)C(CCN(C)C)(c1ccccc1)c1ccccc1 here?
Its Potency is “inactive”.

And the Potency [2]?
Its Potency is “inactive”.

What about the Potency [7] of the same compound?
Its Potency is “inactive”.

What about the Potency [8] of the same compound?
The Potency was “inactive”.

What about the Potency [4] of the same compound?
The Potency was “inactive”.

And the outcome [5]?
The outcome was “inactive”.

What about the outcome [9] of the same compound?
Its outcome is “inactive”.

And the outcome [10]?
Its outcome is “inactive”.

Which results are given for CCOC(=O)NC(=S)Nc1ccccc1NC(=S)NC(=O)OCC?
Potency [1]: inactive; Potency [2]: inactive; Potency [8]: inactive; Potency [4]: inactive; outcome [5]: inactive; outcome [10]: inactive

For OC(c1ccccc1)(c1ccccc1)C1CCNCC1, which Potency [1] is on record?
Its Potency is “inactive”.

What about the Potency [2] of the same compound?
The Potency was “inactive”.

And the Potency [8]?
Its Potency is “inactive”.

And the Potency [4]?
Its Potency is “inactive”.

And the outcome [5]?
Its outcome is “inactive”.

What about the outcome [9] of the same compound?
Its outcome is “inactive”.

And the outcome [10]?
The outcome was “inactive”.

With CC(Oc1ccc(Oc2ncc(C(F)(F)F)cc2Cl)cc1)C(=O)O (stereo unspecified) as the compound, how does the Potency [1] read?
The Potency was “inactive”.

And the Potency [2]?
The Potency was “inactive”.

And the Potency [7]?
Its Potency is 7.7 µM (active).

What about the Potency [4] of the same compound?
The Potency was “inactive”.

And the outcome [5]?
Its outcome is “inactive”.

What about the outcome [6] of the same compound?
Its outcome is “inactive”.
